Data: PubChem BioAssay (NCI)
About 79,000 compounds went through this panel and 15% of them were active in at least one assay; those are over-represented in the sample as a whole. Values without a mark were called inactive. Calls of active or inactive are those of the source. Cut-off read from the data, not from the text of the source: active = growth inhibition above about 70%; inactive = the rest.

assay: NCI Yeast Anticancer Drug Screen. Data for the rad50 strain (AID 155);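 note: 0% = growth of vehicle-only cultures of the same strain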; conditions: S. cerevisiae rad50 strain growth inhibition; at 5.0 µM (retest, dose inferred, filed as 0.5); active compounds read high
In short: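 Compounds were tested on a yeast strain with an engineered DNA damage repair alteration; the reported value is growth inhibition normalised to vehicle treatment.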

| Structure (SMILES) | growth inhibition |
| --- | --- |
| c1ccc2nc3ccccc3nc2c1 | -11% |
| O=C(NCCCl)Nc1c2ccccc2nc2ccccc12 | 15% |
| CC1=C2CCC3C(CCC4(C)C(C(C)CCCC(C)C)CCC34)C2(C)CCC1=O (configuration not stated) | -11% |
| Cc1cccc(Cl)c1NC(=O)/C=C/c1ccccc1 | 41% |
| O=C1/C(=C/c2ccc(Cl)cc2)CSC/C1=C\c1ccc(Cl)cc1 | 23% |
| CCOC(=O)c1c(N)sc2c1CCCCC2 | -160% |
| CC(C)NC(=O)O/N=C1\CCC2[C@@H]3CC=C4C[C@@H](OC(=O)NC(C)C)CC[C@]4(C)C3CC[C@]12C (some centres not stated) | 88% (active) |
| COc1ccc2c(c1)c(=O)c1c(NCCN(C)C)ccc3nnn2c31 | 13% |
| CCCC(=O)N(C(=O)CCC)C1=C(Cl)C(=O)c2ccccc2C1=O | 55% |
| CN(C)C1C=CCC(c2ccccc2)C1[N+](=O)[O-] (configuration not stated) | 1% |
| CC(=O)NC1C(=O)CC(c2ccccc2)N(C)C1c1ccccc1 (configuration not stated) | 2% |
| CCCCC#CCCOC(=O)C#CCCCC | 1% |
| CC1C[C@]2(C)C(=S)Nc3ccccc3[C@@H]2Nc2ccccc21 (some centres not stated) | -1% |
| O=[N+]([O-])/C=C/c1c[nH]c2c1ccc1ccccc12 | 42% |
| CCC[CH2][Sn]([S][Sn]([CH2]CCC)([c]1ccccc1)[c]1ccccc1)([c]1ccccc1)[c]1ccccc1 | 97% (active) |
| CCN(CC)CCCCNc1ccc(Cl)cc1 | -2% |
| C[n+]1c(/C=C\c2ccccc2)sc2ccccc21 | 23% |
